Assay [1] can be described thus: S16 Schwann cell viability assay (CellTiter-Glo assay) (AID 624031). Also: nearly all actives have a fitted effect of over 70% in size. Also: potency is read from the fitted curve at half-maximal effect. The method in brief:
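CellTiter-Glo ATP luminescence counter-screen in untransfected S16 rat Schwann cells, 24h compound exposure at 37 degree Celsius after overnight seeding (500-750 cells/well); response scaled between cell-free wells and DMSO (0% activity), curves classed by r2 and magnitude.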
On the technique in general: In ATP-based viability assays light output follows the ATP content of the culture.

Assay [2] can be described thus: S16 Schwann cell PMP22 intronic element firefly luciferase assay (AID 624032). Also: nearly all actives have a fitted effect of over 30% in size. Also: potency is read from the fitted curve at half-maximal effect. The method in brief:
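Luciferase reporter of PMP22 intronic-element expression in stably transfected S16 rat Schwann cells, read by ONE-Glo luminescence after 24 h compound exposure at 37 C. Activity scaled between DMSO (0%) and positive-control PTC124; concentration-effect curves quality-classified.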

The subject of a further assay is 3D7. Nature of the assay: qHTS profiling for inhibitors of Plasmodium falciparum proliferation (AID 504749). Also: nearly all actives have a fitted effect of over 60% in size. Also: potency is read from the fitted curve at half-maximal effect. The note with it: P. falciparum in erythrocytes, SYBR Green DNA, 72 h; series mostly up to 28.7 µM. The method in brief:
(§1)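 Three-day growth assay of blood-stage parasites in erythrocytes (0.3% parasitemia, 2.5% hematocrit) at 37 C, 5% CO2, quantified by SYBR Green DNA staining after overnight detergent lysis.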

In another assay the test system is 7G8. The description is as above. The note with it: P. falciparum in erythrocytes, SYBR Green DNA, 72 h; series mostly up to 28.7 µM. The procedure, abridged: as §1
Another assay relates to AA1029. The assay is described as above. Conditions: P. falciparum in erythrocytes, SYBR Green DNA, 72 h; series mostly up to 28.7 µM. The method in brief:
as §1

The test system of the next assay is CP211. Described as above. The note with it: P. falciparum in erythrocytes, SYBR Green DNA, 72 h; series mostly up to 28.7 µM. The method in brief: as §1
A further assay deals with CP217. Described as above. Conditions: P. falciparum in erythrocytes, SYBR Green DNA, 72 h; series mostly up to 28.7 µM. The procedure, abridged: as §1
Another assay has as its system CP269. The assay is described as above. The note with it: P. falciparum in erythrocytes, SYBR Green DNA, 72 h; series mostly up to 28.7 µM. The method in brief: as §1
The next assay relates to DIV14. The description is as above. The note with it: P. falciparum in erythrocytes, SYBR Green DNA, 72 h; series mostly up to 28.7 µM. The procedure, abridged: as §1
A further assay concerns DIV17. The assay is described as above. The note with it: P. falciparum in erythrocytes, SYBR Green DNA, 72 h; series mostly up to 28.7 µM. The method in brief:
as §1

For another assay, the system named is FAB9. The description is as above. The note with it: P. falciparum in erythrocytes, SYBR Green DNA, 72 h; series mostly up to 28.7 µM. The method in brief:
as §1

For the next assay, the system named is ICS. The assay is described as above. Conditions: P. falciparum in erythrocytes, SYBR Green DNA, 72 h; series mostly up to 28.7 µM. The procedure, abridged: as §1
The next assay relates to N140. Described as above. The note with it: P. falciparum in erythrocytes, SYBR Green DNA, 72 h; series mostly up to 28.7 µM. The procedure, abridged: as §1
In a further assay the test system is P93_24. The description is as above. Conditions: P. falciparum in erythrocytes, SYBR Green DNA, 72 h; series mostly up to 28.7 µM. The procedure, abridged:
as §1

The next assay deals with PAD. The description is as above. The note with it: P. falciparum in erythrocytes, SYBR Green DNA, 72 h; series mostly up to 28.7 µM. The procedure, abridged:
as §1

The next assay relates to TAB165. The assay is described as above. Conditions: P. falciparum in erythrocytes, SYBR Green DNA, 72 h; series mostly up to 28.7 µM. The method in brief:
as §1

Assay [3] can be described thus: Primary qHTS for inhibitors of SARS-S pseudo-typed particle cell entry (AID 1479145; calls by dose curve; also: nearly all actives have a fitted effect of over 45% in size). Background: qHTS replaces the single test concentration by a dilution series.
Assay [4] in a line: Cell Viability - LYMP2-001 (AID 921). Also: nearly all actives have a fitted effect of over 70% in size. The method in brief:
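Human lymphoblastoid cells (Coriell), 2500 per well, were preincubated 5 hr at 37 C, then exposed to compounds in complete medium for 24 hr at 37 C. Cellular ATP was read by CellTiter-Glo luminescence; AC50 from Hill fits of concentration-response data.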

In assay [5] the target is Bile acid receptor (Homo sapiens) (UniProt Q96RI1). Nature of the assay: qHTS assay for small molecule antagonists of farnesoid X receptor signaling (AID 588526; calls by dose curve). The method in brief:
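Beta-lactamase reporter antagonist mode: HEK293T FXR-UAS-bla cells, titrated compound, CDCA stimulation, 16 h 37 C, CCF4 dye 2 h RT. Data normalized to CDCA 50 uM and DMSO; Hill-fit IC50.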

The target in assay [6] is Tumor necrosis factor (Homo sapiens) (UniProt P01375). Nature of the assay: qHTS assay to identify small molecules that stimulate Tumor Necrosis Factor-alpha (TNF-alpha) secretion (AID 651757; active = well fitted curve in the direction sought with a large enough effect in the signal ratio; the % refers to the signal ratio). The method in brief: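 Secreted TNF-alpha from compound-treated THP-1 cells (17 hrs, 37 C) was quantified with a homogeneous time-resolved fluorescence antibody assay.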

Records with an inconclusive call do not appear. Calls of active or inactive are those of the source. Unless noted, calls follow the shape of the dose curve; as a rule, active = well fitted curve in the direction sought with a large enough effect; inconclusive = small, poorly fitted or top-dose-only effect, or another doubt; inactive = no such curve, though single readings can be large; an effect the other way counts as inactive or inconclusive.

Chain of Bile acid receptor (Homo sapiens) (Q96RI1 whole entry, looked up): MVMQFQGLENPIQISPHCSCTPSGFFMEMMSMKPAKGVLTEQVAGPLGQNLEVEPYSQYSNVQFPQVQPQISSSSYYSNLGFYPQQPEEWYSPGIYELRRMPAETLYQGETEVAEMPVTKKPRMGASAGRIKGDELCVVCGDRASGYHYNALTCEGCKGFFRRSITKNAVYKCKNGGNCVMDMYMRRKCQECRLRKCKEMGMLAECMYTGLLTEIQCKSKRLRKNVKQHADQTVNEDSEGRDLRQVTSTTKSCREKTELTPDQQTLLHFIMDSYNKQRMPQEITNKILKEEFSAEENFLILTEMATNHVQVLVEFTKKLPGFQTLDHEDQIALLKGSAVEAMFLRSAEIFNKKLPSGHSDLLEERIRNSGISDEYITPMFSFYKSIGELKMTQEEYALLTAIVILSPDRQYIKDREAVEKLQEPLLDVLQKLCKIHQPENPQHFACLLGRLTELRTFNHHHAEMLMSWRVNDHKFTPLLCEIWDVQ
Chain of Tumor necrosis factor (Homo sapiens) (P01375 whole entry, looked up): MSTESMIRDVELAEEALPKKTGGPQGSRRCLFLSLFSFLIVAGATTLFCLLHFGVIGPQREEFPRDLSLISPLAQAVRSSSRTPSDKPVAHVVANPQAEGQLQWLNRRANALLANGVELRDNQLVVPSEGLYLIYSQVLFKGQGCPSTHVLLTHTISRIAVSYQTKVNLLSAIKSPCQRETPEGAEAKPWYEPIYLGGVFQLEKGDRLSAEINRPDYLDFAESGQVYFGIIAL

For the molecule `C[N+](C)(C)CC(=O)[O-]`, the Potency result (in [1]; in assay [2]; with 3D7; in the assay on 7G8; in the assay on AA1029; in the assay on CP211) was “inactive” in each case. For the same molecule, the Potency result in the assay on CP217, in the assay with CP269, in the assay on DIV14, in the assay on DIV17, in the assay on FAB9 and in the assay on ICS was “inactive” each time. For the same molecule, the Potency entry in the assay on N140, with P93_24, in the assay on PAD and with TAB165 was “inactive” each time.
With `COC(=O)[C@H]1[C@@H](OC(=O)c2ccccc2)C[C@@H]2CC[C@H]1N2C`, the Potency result in assay [3] is “inactive”.
As to `O=Cc1ccccc1`, the result in [4] and in assay [6] was inactive. Moreover, in assay [5], the Potency entry is “inactive”.
In the case of `COC(=O)c1ccccc1C(=O)OC`, the outcome in assay [4] and in [6] was inactive. The Potency entry in assay [5] was “inactive”.
For `CC(C)C[C@H]1C(=O)N2CCC[C@H]2[C@]2(O)O[C@](NC(=O)[C@@H]3C[C@@H]4c5cccc6[nH]cc(c56)C[C@H]4N(C)C3)(C(C)C)C(=O)N12`, the Potency entry in [3] was “inactive”.
With `Oc1cc[c]([Hg][Cl])cc1`, the Potency is 1.14 µM (active) in assay [1]; 0.907 µM (active) in [2]; 8.91 µM (active) with 3D7; 3.16 µM (active) in the assay on 7G8; 11.2 µM (active) with AA1029; 10.7 µM (active) in the assay with CP211. Also, the Potency with CP217 was 8.91 µM (active); in the assay with CP269, 8.49 µM (active); with DIV14 it was 7.57 µM (active); with DIV17, 6.75 µM (active); in the assay on FAB9, 10 µM (active); with ICS, 7.94 µM (active). The Potency was 6.31 µM (active) with N140, 11.2 µM (active) in the assay with P93_24, 11.2 µM (active) with PAD and 10 µM (active) with TAB165.

The values above are taken from PubChem BioAssay (NCATS).
